For orientation: inhibition means the drop in the measured response relative to a control, in per cent.

For 73 compounds, inhibition results are on record in PubChem BioAssay AID488890 (Southern Research Specialized Biocontainment Screening …, 2010).

SMILES strings stand for the structures. About 1,300 (0.41%) of roughly 320,000 compounds were called active. Inconclusive results (about 3%) are left out. How the calls were made is not given here. The list is a sample of the results. Potency and affinity values are given separately.

This test is described as follows: growth inhibition of non-replicating M. tuberculosis (AID 488890).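 Further: plate controls were DMSO cells for no effect and high antibiotic wells for full effect.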 The conditions noted are these: Mycobacterium tuberculosis non-replicating, at 25 µM, stronger effect = higher value.
For the compound `c1coc(Cn2c(-c3ccco3)nc3ccccc32)c1`, the inhibition came out at 6.77%.
Take `c1ccc(OCCn2c(-c3ccco3)nc3ccccc32)cc1`: the inhibition came out at 74.4%.
The figure for `C=CCSc1nnc2c(n1)OC(C)=Nc1ccc(Br)cc1-2` is 5.66%.
Take `Cc1cc(NC(=O)COC(=O)c2ccccc2S(=O)(=O)N(C)c2ccccc2)no1`: the inhibition worked out at 9.17%.
With `O=C(CCOc1ccccc1)Nc1nnc(-c2ccc3c(c2)OCCO3)o1`, the inhibition is -7.7%.
Take `O=C(Nc1ccc2c(c1)CCC2)c1c(F)cccc1Cl`: the inhibition amounted to 1.55%.
Consider `Cc1ccc(C)c(-c2nnc(NC(=O)Cc3ccccc3)o2)c1`, for which the inhibition is -18%.
As for `O=C(Nc1nnc(-c2ccncc2)o1)c1ccccc1F`, the inhibition amounted to 21.3%.
As for `CC1(C(=O)OCC(=O)Nc2ccccc2)CC1(Cl)Cl` (stereo not drawn), the inhibition was found to be 48.2%.
`O=C(COc1ccccc1)Nc1nnc(-c2ccco2)o1`: the inhibition was found to be 19.2%.
Take `O=C(COC(=O)Cc1ccccc1)Nc1nnc(-c2ccccc2)o1`: the inhibition stood at 10.8%.
Regarding `CS(=O)(=O)c1ccccc1-c1nnc(NC(=O)COc2ccc(Cl)cc2)o1`, the inhibition was 21.8%.
Turning to `COc1ccccc1NC(=O)COC(=O)CCc1ccc(S(=O)(=O)N2CCOCC2)cc1`, the inhibition was 5.51%.
Take `CCCCN1CC(COc2ccccc2)OC1=O` (stereo not drawn): the inhibition came to 72.5%.
As for `COc1ccc(Nc2oc(COc3cccc(C)c3)nc2C#N)cc1`, the inhibition stood at 13.3%.
On to `CCN(CC)S(=O)(=O)c1ccc(N2CCCC2)c(NC(=O)c2c(-c3ccccc3)noc2C)c1`, for which the inhibition amounted to 13.9%.
`Cc1cccc(C(=O)NCC(=O)OCC(=O)NC2CCCCC2)c1`: the inhibition was -3.75%.
Regarding `O=C(NCc1ccncc1)C(=O)NCC1OCCN1S(=O)(=O)c1cc(F)ccc1F` (stereo not drawn), the inhibition was determined as 3.82%.
Regarding `Cc1cccc2c(=O)c(C(=O)NCCCN3CCOCC3)c[nH]c12`, the inhibition worked out at 4.67%.
Consider `Cc1nnc(SCCn2c(N3CCCCC3)nc3c2c(=O)n(C)c(=O)n3C)s1`, for which the inhibition was found to be 7.29%.
As for `O=C(Nc1ccc([N+](=O)[O-])cn1)c1ccc2c(c1)OCO2`, the inhibition was -8.57%.
Regarding `Cc1cnc(NC(=O)c2ccc3c(c2)OCCO3)s1`, the inhibition was 12.1%.
Take `Cc1ccc(C2(c3noc(CN4CCC(C(=O)N5CCOCC5)CC4)n3)CCCC2)cc1`: the inhibition is 14.3%.
For `COC(=O)c1oc2ccc(Br)cc2c1NC(=O)CCCN1C(=O)c2ccccc2C1=O`, the inhibition is -12.2%.
As to `CC(=O)Oc1ccc(C(=O)Nc2cccc(C(=O)NC(C)(C)C)c2)cc1`, the inhibition was found to be 7.66%.
As to `O=C(COc1ccc2c(-c3ccccc3)cc(=O)oc2c1)NCc1ccccn1`, the inhibition stood at 7.24%.
Take `Cc1nn(-c2ccccc2)c(C)c1CN`: the inhibition was 6.26%.
On to `CCOc1ccc(C(=O)Oc2ccc(NC(C)=O)cc2)cc1`, for which the inhibition was 24.7%.
The result for `CC(=O)Nc1ccc(OC(=O)c2ccc(Cl)cc2)cc1` reads 52.1%.
Turning to `Cc1ccc(N2CC(C(=O)Nc3nnc(SCCC4OCCO4)s3)CC2=O)cc1C` (stereo not drawn), the inhibition stood at 27.4%.
Consider `CCN(CC(=O)NCc1ccc(F)cc1)C(=O)COc1ccc(C)c(C)c1`, for which the inhibition came to 28.3%.
Consider `COc1ccc(C(=O)O)cc1S(=O)(=O)NC(C)C`, for which the inhibition is -0.91%.
For `Oc1ccc(Br)cc1-c1cc(-c2ccccc2)n[nH]1`, the inhibition is -5.74%.
The result for `Oc1ccc(Br)cc1-c1cc(-c2ccc(Cl)cc2)n[nH]1` reads 13.8%; that for `C1=C(CCNCc2ccccc2)CCCC1`, -4.9%.
With `O=C(NNC(=O)C1CC1c1ccccc1)c1ccccc1[N+](=O)[O-]` (stereo not drawn), the inhibition is -10.3%.
The figure for `O=C(NC(NNc1ccc([N+](=O)[O-])cc1)(C(F)(F)F)C(F)(F)F)c1ccccc1Cl` is 6.68%; for `Cc1cc(C(=O)N/N=C/c2cccs2)no1` it is 33.9%; for `Cc1cc(C(=O)N/N=C/c2ccc[nH]2)no1` it is 64.3%.
As for `O=C(O)c1ccccc1C(=O)NNc1ccc(Cl)cc1Cl`, the inhibition amounted to 10.7%.
Turning to `NS(=O)(=O)c1ccc(NNC(=O)c2ccccc2C(=O)O)cc1`, the inhibition was -12.1%.
For `O=C(NNc1ccc([N+](=O)[O-])cc1)c1ccco1`, the inhibition amounted to 69.6%.
As for `O=C(NNC(=O)C1CC1c1ccccc1)c1cccc([N+](=O)[O-])c1` (stereo not drawn), the inhibition was 3.57%.
Turning to `CN(c1ccccc1)S(=O)(=O)c1ccc(NC(=S)NC(=O)C2CC2)cc1`, the inhibition is -18.9%.
For `COc1cc(OC)cc(C(=O)N2CCC(C(=O)c3ccc(F)cc3)CC2)c1`, the inhibition amounted to 5.91%.
On to `CC(C)[C@@H](C(=O)NC1CC1)N1C(=O)N2CCc3c([nH]c4ccccc34)[C@@]2(C)C1=O`, for which the inhibition came out at 21%.
For `CC1CCC(NC(=O)CN2CCN(S(=O)(=O)c3cccs3)CC2)CC1` (stereo not drawn), the inhibition turned out to be 1.37%.
Turning to `Cc1nc2c(-c3ccc(F)cc3)c(C)nn2c(N2CCOCC2)c1C`, the inhibition was 40.1%.
Regarding `O=C(O)CSc1nnc(-c2ccc(Cl)cc2Cl)n1Cc1ccccc1`, the inhibition is -8.24%.
Consider `O=C(NC1CCCCC1)C(c1cccs1)N(C(=O)C(F)(F)F)c1ccccc1` (stereo not drawn), for which the inhibition was 14.2%.
As to `Cc1cc(C(=O)NNc2ccc(F)cc2)no1`, the inhibition was determined as 57.1%.
Consider `Cc1cc(C(=O)NNC(=O)Nc2ccc(Cl)cc2)no1`, for which the inhibition was -6.49%.
`Cc1ccc(C)c(C(=O)CCC(=O)Nc2ccc(F)cc2)c1`: the inhibition came out at 40%.
With `CC(C)OCC(O)CS(=O)(=O)Cc1ccccc1` (stereo not drawn), the inhibition was -5.18%.
The result for `O=C(c1cccnc1)N1CCC(Oc2ccc(C(=O)N3CCCC(O)C3)cc2)CC1` (stereo not drawn) reads -34.2%.
The result for `CSc1cc(C)[nH]c(=O)n1` reads -1.97%; that for `CSc1nc(Cl)cc(=O)[nH]1`, 6.5%; that for `O=C(NCC(c1ccco1)N1CCc2ccccc21)c1ccccc1Br` (stereo not drawn), 11.1%.
`CC(=O)NCCc1nc2ccccc2n1Cc1ccc(Cl)cc1`: the inhibition was determined as 0.72%.
As for `O=C(Nc1nc2ccccc2n1Cc1ccc(Cl)cc1)c1ccco1`, the inhibition was -7.17%.
For `Cc1ccc(Cn2c(NS(=O)(=O)c3ccccc3)nc3ccccc32)cc1`, the inhibition is -3.28%.
`CC(=O)NCCCc1nc2ccccc2n1Cc1ccc(C)cc1`: the inhibition came to 1.78%.
For `CC(=O)Nc1ccc(-c2nc3cc(Cl)ccc3o2)cc1`, the inhibition was 49.8%.
In the case of `CC/C(=N\NC(N)=O)c1c(O)[nH]c(=O)[nH]c1=O`, the inhibition is -25.7%.
With `C/C(Cn1nnc([N+](=O)[O-])n1)=N\NC(=O)c1ccc(O)cc1`, the inhibition stood at 54.4%.
For `C/C(Cn1nnc([N+](=O)[O-])n1)=N\NC(=O)c1ccc(C)cc1`, the inhibition is 55.5%.
Turning to `Cc1nc2c(sc3nc4c(cc32)COC(C)(C)C4)c(=O)n1Cc1ccccc1`, the inhibition was 8.21%.
The figure for `CCNC(=O)OCC12CC3CC(CC(C3)C1)C2` is 77%.
As for `CCCNC(=O)OCCC12CC3CC(CC(C3)C1)C2`, the inhibition worked out at 69.4%.
In the case of `COc1ccc(Cl)c2sc(N(CCN(C)C)C(=O)CCS(=O)(=O)c3ccc(C)cc3)nc12`, the inhibition is 26.4%.
With `O=C(NCC1CCCN(C(=O)c2cccnc2)C1)c1ccc(-c2ccccc2)cc1` (stereo not drawn), the inhibition is -2.83%.
As for `O=[N+]([O-])c1ccc(Nc2ccc(Cl)cc2)nc1`, the inhibition is 16.9%.
As for `O=C(O)c1ccc(Nc2ncc([N+](=O)[O-])cc2[N+](=O)[O-])cc1`, the inhibition was determined as 5.68%.
